Test [1] is described as follows: qHTS profiling for inhibitors of Plasmodium falciparum (DD2) proliferation (AID 743323). The following applies: lower = more inhibition; at 28.7 µM (top of the series). In short, it runs like this:
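Parasite proliferation measured via DNA-dye fluorescence, as uninfected erythrocytes lack DNA. Cultures at 0.3% parasitemia and 2.5% hematocrit incubated 72 h with compound; signal scaled between vehicle and 0.29 uM artemisinin wells.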

Test [2] is described as follows: qHTS profiling of the MIPE4 collection as inhibitors of Plasmodium falciparum (3D7) proliferation (AID 743344).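 Note: scaled between DMSO vehicle wells and 0.29 µM artemisinin as full inhibition.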 As to conditions: P. falciparum 3D7 in erythrocytes, SYBR Green DNA fluorescence, 72 h; at 28.5 µM (top of the series) unless noted. In short, it runs like this: (§1)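 Parasite DNA was quantified by SYBR Green I fluorescence (ex 485, em 535 nm) after overnight lysis in saponin/Triton buffer at room temperature. Cultures at 0.3% parasitemia and 2.5% hematocrit were first exposed to compound for 72 h at 37 C; signals were normalised to artemisinin (0.29 uM) and vehicle wells.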
A general note: qHTS replaces the single test concentration by a dilution series.

Test [3] is described as follows: qHTS profiling of the MIPE4 collection as inhibitors of Plasmodium falciparum (DD2) proliferation (AID 743345). As to conditions: P. falciparum Dd2 in erythrocytes, SYBR Green DNA, 72 h; at 28.5 µM (top of the series) unless noted. In short, it runs like this: as §1
Test [4] can be described thus: qHTS profiling of the MIPE4 collection as inhibitors of Plasmodium falciparum (HB3) proliferation (AID 743347).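 Note: plate controls were DMSO vehicle wells for no effect and artemisinin wells for full effect.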 As to conditions: P. falciparum HB3 in erythrocytes, SYBR Green DNA, 72 h; at 28.5 µM (top of the series) unless noted. In short, it runs like this: as §1
The nature of test [5]: High-throughput drug toxicity screening in the BPDCN cell line Gen2.2 (AID 1224824).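 Note: cells exposed to compounds for 48 h before reading.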 As to conditions: Gen2.2 BPDCN cells; at 45.8 µM (top of the series) unless noted. The procedure, abridged: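 Readout is ATP luminescence from Gen2.2 cells after two days of drug exposure in serum-containing medium at 37 °C. Values express percent activity, with vehicle defining full signal and 9.2 uM bortezomib defining zero.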

Test [6] in a line: High-throughput drug toxicity screening in the BPDCN cell line Cal-1 (AID 1224825). The following applies: Cal-1 BPDCN cell viability, qHTS; at 45.8 µM (top of the series) unless noted. The procedure, abridged:
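CellTiter-Glo luminescence after 48 h compound exposure; percent activity scaled with DMSO as 100% and bortezomib (9.2 uM final) as 0%. Cal-1 cells seeded at 500/well in RPMI, 10% FBS, no phenol red.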

Test [7] in a line: qHTS profiling of the MIPE4 collection as inhibitors of Plasmodium falciparum (DD2) proliferation (Rep 2) (AID 743346). The following applies: P. falciparum Dd2 in erythrocytes, SYBR Green DNA, 72 h; at 28.5 µM (top of the series) unless noted. The procedure, abridged:
as §1

Molecules are shown by their SMILES.

Take `CN1CCC(CNc2ccc3ncc(-c4cccc(OC(F)(F)F)c4)n3n2)CC1`: in test [1], the activity, percent of control was -0.747%. In test [2], the parasite growth, % of DMSO control was found to be 5.42%. The compound further came in with a parasite growth remaining, % of DMSO control (lower = more inhibition) in test [3] of 6.44%. For the same compound, the growth, % of control in test [4] was 8.22%. For the same compound, the cell viability, % of control (lower = more cytotoxic) in test [5] was determined as 11.1%. Also, the viability (% of control) in test [6] was determined as 7.35%.

On to `Clc1cccc(-c2nnnn2Cc2cccnc2)c1Cl`, for which the parasite growth, % of DMSO control in test [2] was found to be 72.2%. Besides, the parasite growth remaining, % of DMSO control (lower = more inhibition) in test [3] turned out to be 95.6%. Also, the parasite growth, % of control (lower = inhibition) in test [7] turned out to be 84.8%. For the same compound, the cell viability, % of control (lower = more cytotoxic) in test [5] was found to be 164%. The viability (% of control) in test [6] worked out at 95.3%.

`CN(C)Cc1c(C(=O)NCCOc2ccc(C(=O)NO)cc2)oc2ccccc12` registered a parasite growth, % of DMSO control in test [2] of 5.24%. The compound further came in with a parasite growth remaining, % of DMSO control (lower = more inhibition) in test [3] of 7.04%. Besides, in test [7], the parasite growth, % of control (lower = inhibition) was 7.09%. The cell viability, % of control (lower = more cytotoxic) in test [5] amounted to 38.7%. Also, the viability (% of control) in test [6] is 5.5%.

Regarding `Cc1c(CN2CCN(S(C)(=O)=O)CC2)sc2c(N3CCOCC3)nc(-c3cnc(N)nc3)nc12`, the parasite growth, % of DMSO control in test [2] worked out at 5.64%. This compound also came in with a parasite growth remaining, % of DMSO control (lower = more inhibition) in test [3] of 14.2%. Moreover, the cell viability, % of control (lower = more cytotoxic) in test [5] stood at 16.1%. The viability (% of control) in test [6] is 19.3%.

On to `CN(C1CCc2c(c3ccccc3n2CC(=O)O)C1)S(=O)(=O)c1ccc(F)cc1` (stereo not drawn), for which the parasite growth, % of DMSO control in test [2] was 15.9%. This compound showed a parasite growth remaining, % of DMSO control (lower = more inhibition) in test [3] of 93.1%. For the same compound, the parasite growth, % of control (lower = inhibition) in test [7] was 19%. Besides, the growth, % of control in test [4] was found to be 19.9%. The cell viability, % of control (lower = more cytotoxic) in test [5] came out at 243%. In test [6], the viability (% of control) was 39.5%.

As for `CN[C@H]1CCc2cc(OC)c(OC)c(OC)c2-c2ccc(OC)c(=O)cc21`, in test [2], the parasite growth, % of DMSO control was 67.4%. In test [3], the parasite growth remaining, % of DMSO control (lower = more inhibition) amounted to 90.5%. Moreover, the parasite growth, % of control (lower = inhibition) in test [7] stood at 47.1%. Moreover, the cell viability, % of control (lower = more cytotoxic) in test [5] turned out to be 24.2%. Moreover, the viability (% of control) in test [6] was determined as 11.6%.

The compound `CCNC(=O)Nc1ccc2ncc(Nc3ccc(C)cc3)nc2n1` displayed a parasite growth, % of DMSO control in test [2] of 19.5%. Also, in test [3], the parasite growth remaining, % of DMSO control (lower = more inhibition) came out at 71.6%. Also, in test [7], the parasite growth, % of control (lower = inhibition) stood at 33%. In addition, the growth, % of control in test [4] is 16.3%. The cell viability, % of control (lower = more cytotoxic) in test [5] turned out to be 50.5%. The viability (% of control) in test [6] was found to be 19.7%.

In test [2], `CC[C@H]1CN2CCc3cc(OC)c(OC)cc3[C@H]2C[C@@H]1C[C@@H]1NCCc2cc(OC)c(OC)cc21` gave a parasite growth, % of DMSO control of 4.96%. In test [3], the parasite growth remaining, % of DMSO control (lower = more inhibition) worked out at 6.45%. In addition, the parasite growth, % of control (lower = inhibition) in test [7] was 7.29%. Besides, the growth, % of control in test [4] came out at 3.29%. In test [5], the cell viability, % of control (lower = more cytotoxic) came to 8.8%. In test [6], the viability (% of control) stood at 6.78%.

For `O=C(Cc1ccc(-c2ccc(OCCN3CCOCC3)cc2)cn1)NCc1ccccc1`, in test [2], the parasite growth, % of DMSO control came out at 20.6%. Moreover, the parasite growth remaining, % of DMSO control (lower = more inhibition) in test [3] was 20.2%. Besides, the parasite growth, % of control (lower = inhibition) in test [7] amounted to 27.1%. Moreover, in test [4], the growth, % of control turned out to be 11.9%. Also, the cell viability, % of control (lower = more cytotoxic) in test [5] worked out at 49.1%. Also, the viability (% of control) in test [6] was 9.81%.

Consider `Cc1c(Cn2c(C)nc3c(C(=O)O)cc(N4CCOCC4)cc32)cccc1C(F)(F)F`, for which the parasite growth, % of DMSO control in test [2] stood at 72.5%. The compound also gave a parasite growth remaining, % of DMSO control (lower = more inhibition) in test [3] of 93.9%. In addition, the parasite growth, % of control (lower = inhibition) in test [7] was determined as 104%. The growth, % of control in test [4] is 124%. For the same compound, in test [5], the cell viability, % of control (lower = more cytotoxic) stood at 52.8%. The viability (% of control) in test [6] is 70.7%.

On to `COc1ccc(C(=O)CC2(O)C(=O)Nc3c(Cl)ccc(Cl)c32)cc1` (stereo not drawn), for which the parasite growth, % of DMSO control in test [2] turned out to be 74.3%. The parasite growth remaining, % of DMSO control (lower = more inhibition) in test [3] came out at 85.7%. Besides, in test [7], the parasite growth, % of control (lower = inhibition) came out at 75.9%. In test [4], the growth, % of control was found to be 62.1%. Besides, the cell viability, % of control (lower = more cytotoxic) in test [5] came out at 26.7%. In test [6], the viability (% of control) came to 11.2%.

In test [2], `Cc1cn2cc(C(=O)N(C)CCO)cc(N[C@@H]3CCOc4cccc(C)c43)c2n1` had a parasite growth, % of DMSO control of 33.4%. Further, in test [3], the parasite growth remaining, % of DMSO control (lower = more inhibition) worked out at 86.7%. Moreover, the parasite growth, % of control (lower = inhibition) in test [7] amounted to 47.2%. The same compound showed a growth, % of control in test [4] of 47.6%. Moreover, the cell viability, % of control (lower = more cytotoxic) in test [5] came out at 152%. The viability (% of control) in test [6] worked out at 114%.

Regarding `C[C@]12CC[C@H](O)CC1=CCC1C2CC[C@]2(C)C(n3cnc4ccccc43)=CCC12` (stereo partly drawn), the parasite growth, % of DMSO control in test [2] amounted to 6.89%. Moreover, in test [3], the parasite growth remaining, % of DMSO control (lower = more inhibition) stood at 72.8%. The parasite growth, % of control (lower = inhibition) in test [7] came to 21.9%. Also, the growth, % of control in test [4] turned out to be 9.11%. In addition, in test [5], the cell viability, % of control (lower = more cytotoxic) is 109%. Further, the viability (% of control) in test [6] was 91.9%.

Source of the values: PubChem BioAssay (NCATS).
